Laboratory results taken from PubChem BioAssay (EPA / NIEHS).
Values joined by “and” are separate entries in the source; they are usually repeats but may differ in a detail not shown here. Equal values may be shown once. Results filed as inconclusive are left out. A structure can be active in one record and inactive in another. Active and inactive are the calls of the source. The calls were made as follows, unless noted: active = hit-call score of the fitted dose curve at least 0.9, where 1 is the maximum; inactive = score below 0.9.

What was measured:
[1] = ACEA_ER_80hr: ACEA Biosciences xCELLigence Real-Time Cell Analysis on Estrogen Receptor Agonism for Proliferation (AID 2282667; active = hit-call score of the fitted dose curve at least 0.9, where 1 is the maximum); details: T47D proliferation, impedance (xCELLigence), 80 h
Method in brief: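 Real-time impedance growth kinetics of human T-47D breast cells read 80 h after dosing, gain-of-signal fitted relative to DMSO. Compounds: 1:4 serial series, top final concentration 100 uM, n = 2.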

[2] = APR_HepG2_NuclearSize_24hr: Apredica 24-hour HepG2 Assay for Nuclear Size (AID 2282907); details: high-content imaging, actives raise or lower the signal
Method in brief: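 HepG2 human liver cells were exposed for 24 hr to compounds at 0.39–200 uM (ten concentrations, duplicate) in 0.5% v/v DMSO. They were then formaldehyde-fixed, Triton-permeabilized and Hoechst 33342-stained, and nuclear diameter was imaged at 20x. Bidirectional fits were made against DMSO.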

[3] = APR_HepG2_CellLoss_24hr: Apredica 24-hour HepG2 Assay for Cell Loss (AID 2282908); details: high-content imaging;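 as to AC50: fit in both directions so a hit may be cell loss or gain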
Method in brief: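 Compounds were tested at 0.39–200 uM in duplicate with 0.5% v/v DMSO final. Cells were then fixed in 3.7% formaldehyde, Hoechst 33342 nuclei were imaged at 20x by HCS, and cell number was fitted bidirectionally against DMSO.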

[4] = APR_HepG2_MicrotubuleCSK_24hr: Apredica 24-hour HepG2 Assay for Microtubule CSK Stabilty (AID 2282909); details: HepG2 microtubule cytoskeleton imaging, actives raise or lower the signal
Method in brief: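 HepG2 cells exposed 24 h to compounds at 0.39–200 uM (duplicate, 0.5% v/v DMSO final), then fixed, permeabilized and immunostained for alpha-tubulin with Hoechst 33342. Cytoskeleton imaged at 20x; bidirectional fit versus DMSO baseline.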

[5] = APR_HepG2_MitoticArrest_24hr: Apredica 24-hour HepG2 Assay for Mitotic Arrest (AID 2282910); details: high-content imaging, actives raise or lower the signal
Method in brief: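 HepG2 cells, 24 h exposure at 0.39-200 uM (10 concentrations, duplicate, 0.5% DMSO). Fixed, stained for phospho-histone H3 with Hoechst; imaged by high-content microscopy, bidirectional fit versus DMSO.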

[6] = APR_HepG2_MitoMembPot_24hr: Apredica 24-hour HepG2 Assay for Mitochondrial Membrane Potential (AID 2282911); details: imaging, actives raise or lower the signal
Method in brief: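 Mitochondrial membrane potential imaged via MitoTracker Red CMXRos (250 nM, 30 min pre-fixation) in fixed HepG2 cells with Hoechst nuclear identification. Ten concentrations 0.39–200 uM, 24 h treatment, 0.5% DMSO; CCCP as positive control.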

[7] = APR_HepG2_p53Act_24hr: Apredica 24-hour HepG2 Assay for p53 Activation (AID 2282913); details: high-content imaging, actives raise or lower the signal;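 also: p53 protein immunofluorescence averaged per cell in HepG2 with Hoechst nuclei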
Method in brief: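 Fluorescence imaging of formaldehyde-fixed HepG2 cells labelled for p53 and with Hoechst, 24 h after dosing (0.39–200 uM, duplicate wells, 0.5% v/v DMSO). Signal fitted in both directions relative to DMSO.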

[8] = APR_HepG2_CellCycleArrest_72hr: Apredica 72-hour HepG2 Assay for Cell Cycle Arrest (AID 2282914); details: high-content imaging, actives raise or lower the signal
Method in brief: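 Read-out: nuclear DNA content from Hoechst 33342 high-content imaging (20x, six fields/well) after 3.7% formaldehyde fixation, fitted bidirectionally against DMSO. Treatment was 72 h in HepG2, ten concentrations 0.39–200 uM, duplicate, 0.5% DMSO.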

[9] = APR_HepG2_MitoMass_24hr: Apredica 24-hour HepG2 Assay for Mitochondrial Mass (AID 2282912); details: high-content imaging, actives raise or lower the signal
Method in brief: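 Human HepG2 liver cells were exposed for 24 hr to compounds at 0.39–200 uM (duplicates, 0.5% v/v DMSO final). They were stained live with 250 nM MitoTracker Red CMXRos for 30 min, fixed in 3.7% formaldehyde, and imaged by HCS fluorescence; signals were fitted bidirectionally against DMSO.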

[10] = APR_HepG2_CellCycleArrest_24hr: Apredica 24-hour HepG2 Assay for Cell Cycle Arrest (AID 2282905); details: imaging, actives raise or lower the signal;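 also: cell cycle arrest scored as ratio of 2N to 4N nuclear DNA content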
Method in brief: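 HepG2 cells were exposed to compounds at 0.39–200 uM (ten concentrations, duplicate) in 0.5% v/v DMSO for 24 hr. After formaldehyde fixation and Triton permeabilization, Hoechst 33342-stained nuclei were imaged at 20x; DNA content was quantified, with bidirectional fitting against DMSO.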

Measured: AC50

CC(C)CCCCCCOC(=O)CCCCC(=O)OCCCCCCC(C)C
not listed: [9] | [10]
inactive: all other assays above

CCc1ccc(CCOc2ccc(CC3SC(=O)NC3=O)cc2)nc1 (stereo unspecified)
active: [3] 110 µM | [8] 94.4 µM
not listed: [10]
inactive: all other assays above

COCC(C)O (stereo unspecified)
active: [6] 0.0477 µM
not listed: [9]
inactive: all other assays above

CCCOC(=O)c1ccc(O)cc1
active: [1] 2.7 µM
not listed: [10]
inactive: all other assays above

CCCCCCCCCCCCN1CCCC1=O
active: [10] 53.5 µM | [2] 75.3 µM | [3] 47.4 µM | [5] 68.7 µM | [9] 51 µM | [8] 42.6 µM
inactive: [1] | [4] | [6] | [7]

NCC(F)(F)C(F)(F)C(F)(F)C(F)(F)C(F)(F)C(F)(F)C(F)(F)F
inactive: [1]

N#C[C@@H]1CC(F)(F)CN1C(=O)CNC1CC2CCC(C1)N2c1ncccn1 (stereo partly specified)
active: [1] 4 µM
not listed: [9] | [10]
inactive: all other assays above

Oc1cccc(O)c1
not listed: [9]
inactive: all other assays above

NC(=O)N(O)[C@@H]1C=C[C@H](Oc2cccc(Oc3ccc(F)cc3)c2)C1
active: [3] 107 µM | [4] 93 µM | [6] 32.9 µM | [7] 105 µM
not listed: [10]
inactive: all other assays above

CCCCCCCC(=O)O
active: [6] 0.0327 µM
inactive: all other assays above

CCC(C)(C)C1CCC(O)CC1 (stereo unspecified)
inactive: [1] | [2] | [4] | [5] | [6] | [8]
active: [1] 2.38 µM and 336 nM | [3] 99.8 µM | [7] 122 µM

CC(=O)CC(C)(C)O
inactive: [2] | [6]
active: [1] 16.2 µM | [10] 0.0392 µM | [3] 19.8 µM | [4] 0.0415 µM | [5] 0.0402 µM | [9] 8.56 µM | [7] 0.106 µM | [8] 32.1 µM

CC(C)(C)c1cc(C(C)(C)C)c(O)c(C(C)(C)C)c1
active: [1] 10.6 µM
not listed: [9] | [10]
inactive: all other assays above

COc1ccc([N+](=O)[O-])cc1N
inactive: all assays above

CCCCCCCCC(=O)O
not listed: [10]
inactive: all other assays above

Cc1ccc(S(=O)(=O)O)c(C)c1
inactive: [1]

FC(F)(I)C(F)(F)C(F)(F)C(F)(F)C(F)(F)C(F)(F)I
active: [1] 6.86 nM and 252 nM

CCOC(=O)CC(O)(CC(=O)OCC)C(=O)OCC
active: [1] 0.75 µM
inactive: all other assays above

CCCCCCC(=O)O
inactive: all assays above

CN1CCC[C@H]1c1cccnc1
not listed: [7] | [9]
inactive: all other assays above

CC[C@H](C)[C@@H](C(=O)O)n1sc2ccccc2c1=O
active: [6] 100 µM
inactive: all other assays above

COc1cc(CCC(=O)CC(=O)CCc2ccc(O)c(OC)c2)ccc1O
not listed: [9]
inactive: all other assays above

CC(O)CO (stereo unspecified)
not listed: [9]
inactive: all other assays above

CC(O)C(=O)O (stereo unspecified)
inactive: [1]

OCCC(F)(F)C(F)(F)C(F)(F)C(F)(F)C(F)(F)C(F)(F)F
not listed: [9] | [10]
inactive: all other assays above

O=C(OCCOCCOC(=O)c1ccccc1)c1ccccc1
not listed: [9] | [10]
inactive: all other assays above

CCCCC(CC)COC(=O)CCCCC(=O)OCC(CC)CCCC (stereo unspecified)
not listed: [9]
inactive: all other assays above

CC1=C(/C=C/C(C)=C/C=C/C(C)=C/C(=O)O)C(C)(C)CCC1
inactive: [4] | [7] | [8]
active: [1] 0.00133 µM | [2] 114 µM | [3] 103 µM | [5] 109 µM | [6] 83.2 µM | [9] 92.6 µM

CCCCC[C@H](O)CC(=O)CCc1ccc(O)c(OC)c1
not listed: [9]
inactive: all other assays above

OC1CCCCC1
not listed: [9]
inactive: all other assays above

CCCOc1sc(C(=O)N2CCC(c3cc(CN)ccc3F)CC2)c(C)c1Br
inactive: [1] | [2] | [8]
active: [10] 22.3 µM | [3] 6.74 µM | [4] 15.6 µM | [5] 5.77 µM | [6] 7.27 µM | [7] 4.2 µM

CN(C)C=O
not listed: [9]
inactive: all other assays above

Cc1cc(C)c(O)c(C)c1
not listed: [9]
inactive: all other assays above
